The panel holds about 83,000 compounds, 20% with a hit somewhere; the sample as a whole holds those more often.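 A percent growth of 40 corresponds to 60% growth inhibition; 0 means no net growth; -100 means all cells died. Active threshold: below 10.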 A number with no mark means an inactive call. The source made the active and inactive calls.
Tests used:
Assay in all cases: NCI-60 one-dose screen, 48 h (100 = growth as untreated, 0 = no growth, -100 = all killed)
Details in all cases: 10 µM unless noted
HCT-15 colon = system: HCT-15 colon
HT29 colon = system: HT29 colon
SNB-75 CNS = system: SNB-75 CNS
SNB-19 CNS = system: SNB-19 CNS
U251 CNS = system: U251 CNS
PC-3 prostate = system: PC-3 prostate
SK-MEL-5 melanoma = system: SK-MEL-5 melanoma
UACC-62 melanoma = system: UACC-62 melanoma
LOX IMVI melanoma = system: LOX IMVI melanoma
SK-MEL-28 melanoma = system: SK-MEL-28 melanoma
SK-MEL-2 melanoma = system: SK-MEL-2 melanoma
SN12C renal = system: SN12C renal
UO-31 renal = system: UO-31 renal
TK-10 renal = system: TK-10 renal
ACHN renal = system: ACHN renal
CAKI-1 renal = system: CAKI-1 renal
A498 renal = system: A498 renal
CCRF-CEM leukemia = system: CCRF-CEM leukemia
MOLT-4 leukemia = system: MOLT-4 leukemia
EKVX NSCLC = system: EKVX NSCLC

SMILES | growth (HCT-15 colon) | growth (HT29 colon) | growth (SNB-75 CNS) | growth (SNB-19 CNS) | growth (U251 CNS) | growth (PC-3 prostate) | growth (SK-MEL-5 melanoma) | growth (UACC-62 melanoma) | growth (LOX IMVI melanoma) | growth (SK-MEL-28 melanoma) | growth (SK-MEL-2 melanoma) | growth (SN12C renal) | growth (UO-31 renal) | growth (TK-10 renal) | growth (ACHN renal) | growth (CAKI-1 renal) | growth (A498 renal) | growth (CCRF-CEM leukemia) | growth (MOLT-4 leukemia) | growth (EKVX NSCLC)
NS(=O)(=O)c1ccc(Nc2nc(N/N=C/c3ccccn3)nc(Nc3ccccc3)n2)cc1 | 17.6% | 6.29% (active) | -25.4% (active) | 9.62% (active) | -55.2% (active) | -7.87% (active) | -84.8% (active) | -49.3% (active) | -43.7% (active) | -64.3% (active) | -82% (active) | 2.73% (active) | 17.4% | 2.56% (active) | 17.5% | -25.3% (active) | -67.6% (active) | 5.99% (active) | 3.13% (active) | 
COc1ccc(/C=C(\C#N)C(=O)N2c3ccccc3Sc3ccc(SC)cc32)cc1F | 94.9% | 103% | 87.6% | 90.4% | 92.9% | 88.9% | 93% | 71.3% | 88.8% | 98.9% | 96.2% | 99.4% | 76.2% | 97.1% | 88.5% | 68.9% | 79.5% | 93.9% | 82.9% | 
NC(N)=Nc1ccc(Oc2cccc(Nc3ccc(Br)c(C(F)(F)F)c3)c2)cn1 | -68.3% (active) | -48.5% (active) | 9.31% (active) | -83.5% (active) | -79.6% (active) | -92% (active) | 16.9% | -76.9% (active) | -87.6% (active) | -32.1% (active) | -45.1% (active) | -87.7% (active) | 38.6% |  | 1.96% (active) | -5.28% (active) | -25.1% (active) | 0.633% (active) | -35.6% (active) | -68.8% (active)
Cc1noc(C)c1CSc1nc2ccccc2n1-c1ccccc1 | 106% | 106% | 30.9% | 96.5% | 102% | 100% | 94.4% | 72.5% | 88.2% | 111% | 107% | 81.4% | 48.8% |  | 96.1% | 41.6% | 48.1% |  | 97% | 65.2%
CNC(=O)c1c(NC(=O)c2ccccc2C(F)(F)F)sc2c1CCC(=O)C2 | 9.11% (active) | 26.5% | 93.1% | 41.1% | 24.8% | 14.8% | -17.1% (active) | 16.6% | 22% | 45.4% | 88.1% | 62.1% | 3.82% (active) | 26.2% | 9.31% (active) | 0.09% (active) | 80.4% | 11.9% | 18.3% | 
O=c1[nH]c(Sc2sc3ccc(Cl)cc3c2CBr)nc(=S)[nH]1 | 21.2% | 91.4% | 54% | 60.7% | 38.7% | 26.4% | 35.1% | 1.82% (active) | 25.9% | 28.4% | 7.23% (active) | 41.8% | 19.9% |  | 26.7% | 13.7% | 5.73% (active) | 18% | 17.5% | 40.2%
Cc1ccc(C2=NN(C)C(=O)C3(CCCC3)C2)cc1 | 101% | 106% | 93.5% | 105% | 103% | 102% | 101% | 98.5% | 100% | 103% | 110% | 101% | 95.5% | 97.3% | 110% | 100% | 89.4% | 111% | 102% | 
N/C(=N\C(N)=N\c1nc2ccccc2s1)c1ccc2ccccc2c1 | 69% | 104% | 48.5% | 94.7% | 47.9% | 50.6% | 97.4% | 93.4% | -45.7% (active) | 95.5% | 97.7% | 75.3% | 23.4% |  | 78.4% | 36.4% | 96.9% |  | 60.6% | 47.9%
COc1ccc(/C=N/NC(=O)c2cn(C3CC3)c3c(OC)c(N4CC5CCCNC5C4)c(F)cc3c2=O)cc1 (stereo unspecified) | 47.6% | 32.4% | 93.1% | 96.6% | 89.4% | 75.1% | 87.1% | 100% | 19.6% | 92.8% | 107% | 81% | 62.4% | 116% | 88.7% | 82.9% | 83.3% | 63.6% | 60.4% | 
COc1c(N2CC3CCCNC3C2)c(F)cc2c(=O)c(C(=O)N/N=C/c3c[nH]c4ccccc34)cn(C3CC3)c12 (stereo unspecified) | 57.4% | 50.5% | 99.5% | 103% | 99.2% | 76.9% | 95.3% | 103% | 90.2% | 104% | 110% | 95.7% | 77.2% |  | 99.8% | 98.7% | 118% | 71.2% | 74.1% | 105%
CCn1c(SCC(=O)Nc2cccc(C(=O)/C=C/c3ccc(Br)cc3)c2)nc2ccccc2c1=O | 65% | 85.4% | 73.8% | 85.9% | 88.7% | 83.4% | 91.7% | 73.9% | 41.9% | 98.2% | 106% | 92.7% | 71.9% |  | 102% | 90.7% | 87.3% | 75% | 98.3% | 96.5%
CNC(=O)c1cc(-c2ccc(NC(=S)Nc3cc(C(F)(F)F)cc(C(F)(F)F)c3)cc2)nc2cccnc12 | 107% | 108% | 49.1% | 104% | 103% | 80.6% | 92.7% | 95.3% | 93.9% | 103% | 99.3% | 86.7% | 59.7% | 68.9% | 101% | 71.4% | 47.2% | 94.5% | 88% | 
CCOC(=O)c1c(N)c(C#N)cn1-c1cc(OC)c(OC)c(OC)c1 | 106% | 107% | 92.7% | 101% | 114% | 105% | 111% | 101% | 97.8% | 108% | 129% | 101% | 88.8% |  | 101% | 91.8% | 93.7% | 107% | 102% | 96%
C=CCn1c(SCC(=O)Nc2ccc(C(=O)/C=C/c3ccc(Cl)cc3)cc2)nnc1-c1c[nH]c2ccccc12 | 62.9% | 88.7% | 93.5% | 76.1% | 76.3% | 58.4% | 42.9% | 57.4% | 1.53% (active) | 90.2% | 88.7% | 71.5% | 47.8% |  | 77.6% |  | 91.4% | 75.3% | 66.4% | 56.1%
Cc1ccc(CSc2nc(-c3ccc(Cl)cc3)c(C#N)c(N3CCNCC3)n2)cc1 | 76.2% | 58.4% | 68.5% | 84.7% | 65.4% | 63.5% | 74.2% | 105% | 52.1% | 102% | 115% | 77.8% | 64.2% |  | 82.3% | 64.9% | 17.6% | 65.6% | 55.5% | 82.2%
CC(c1ccccc1)N1CSc2nc3ncncc3n2C1 (stereo unspecified) | 37.3% | 30.4% | 51.5% | 99.5% | 70.6% | 42.4% | 49.3% | 20.6% | 10.1% | 96.9% | 57.2% | 68.8% | 47.6% |  | 45.2% | 27.2% | 85.8% | 23.1% | 18.2% | 84.8%
